# Test results published in PubChem BioAssay (NCATS).
# Several values for one entry are separate records, joined by “and”; a condition that tells them apart may be missing. Equal entries are not always repeated. Results filed as inconclusive are left out. More than one record can exist for a structure, and the calls need not agree. Activity calls are given as the source filed them. The call rests on the fitted dose curve; in most records, active means well fitted cell-killing curve with a large enough effect; inconclusive means small, poorly fitted or top-dose-only effect, or effect the other way; inactive means no such curve, though single readings can be large or run the other way.
# Assay: Viability qHTS for spleen associated tyrosine kinase inhibitor (SYKi) naive MV4-11 cells (AID 1963823); further: nearly all actives have a fitted effect of over 40% in size
# Conditions: MV4-11 AML viability, CellTiter-Glo luminescence, 72 h; series mostly up to 45 µM
# Procedure, shortened: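 qHTS, SYK inhibitor-naive MV4-11; 500 cells/well; 72 hr compound exposure, 37 C; CellTiter-Glo added, 10 min RT; luminescence read.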
# Potency means the concentration at half of the fitted maximal effect.
row,SMILES,Potency
1,c1ccc(-c2ccc(CNc3nc(-c4ccccn4)nnc3-c3ccccc3)cc2)cc1,0.92 µM (active)
2,C=C1CCC2[C@](C)(CO)C(O)CC[C@]2(C)C1C/C=C1/C(=O)OCC1O (stereo not given in full),3.32 µM (active)
3,C[C@]12CCC3=C4CCC(=O)C=C4CC[C@H]3[C@@H]1CC[C@@]2(O)CC#N,inactive
4,CC(C)C[C@H](CO)Nc1nc(S[C@@H](C)c2ccccc2)nc2nc(N)sc12,14.6 µM (active)
5,NCCCC[C@H](NC(=O)[C@@H](NC(=O)[C@H](Cc1c[nH]c2ccccc12)NC(=O)[C@H](CCCCN)NC(=O)[C@H](CCCCN)NC(=O)[C@H](Cc1c[nH]c2ccccc12)NC(=O)[C@H](Cc1c[nH]c2ccccc12)NC(=O)[C@H](CCCCN)NC(=O)[C@@H](N)CCCCN)C(c1ccccc1)c1ccccc1)C(N)=O,8.33 µM (active)
6,Cc1c(NC(=O)c2cc(C(N)=O)nc3cc(F)ccc23)c(C(F)(F)F)nn1Cc1ccc(C#N)cc1,inactive and 14.8 µM (active)
7,CNC(=O)c1ccccc1Nc1nc(Nc2ccc3c(c2OC)CCC[C@@H](N2CCN(CCO)CC2)C3)ncc1Cl,0.366 µM (active)
8,C[C@]1(Cn2ccnn2)[C@H](C(=O)O)N2C(=O)C[C@H]2S1(=O)=O,inactive
9,CCCCCOc1ccccc1/C(=C\SC)n1ccnc1,11.9 µM (active)
10,Cc1ccc(NC(=O)Nc2nnc(Sc3ncnc4cc(OCCCN5CCOCC5)ccc34)s2)cc1,0.0148 µM (active)
11,C#Cc1ccc(-c2ccccc2F)cc1,inactive
12,C#C[C@]1(O)CC[C@H]2[C@@H]3CCC4=Cc5oncc5C[C@]4(C)[C@H]3CC[C@@]21C,15 µM (active)
13,COc1cc(C)c(/C=C/C(C)=C/C=C/C(C)=C/C(=O)O)c(C)c1C,2.35 µM (active)
14,COc1cc(C(=O)OC(COCCC(C)C)CN2CCOCC2)cc(OC)c1OC (stereo not given),inactive
15,Cc1oc(=O)oc1COC(=O)[C@@H]1N2C(=O)[C@@H](NC(=O)[C@H](N)c3ccccc3)[C@H]2SC1(C)C,inactive
16,CCCCCCCCCCCCCCCC[N+](C)(C)Cc1ccccc1,2.37 µM (active)
17,CC1=C(c2ccc(O)cc2)[C@H](c2ccc(OCCN3CCCCC3)cc2)Oc2cc(O)ccc21,8.33 µM (active)
18,CC(C)(C)Sc1c(CC(C)(C)C(=O)O)n(Cc2ccc(Cl)cc2)c2ccc(OCc3ccc4ccccc4n3)cc12,inactive and 16.6 µM (active)
19,C=CC(=O)N1CCC(CNc2ncnc(N)c2-c2ccc(Oc3ccccc3)cc2)CC1,5.9 µM (active)
20,CC1=C(C(=O)O)N2C(=O)[C@@H](NC(=O)[C@H](N)c3ccccc3)[C@H]2SC1,inactive

row,SMILES,Potency
1,CCC(=O)O[C@]1(C(=O)CCl)[C@@H](C)C[C@H]2[C@@H]3CCC4=CC(=O)C=C[C@]4(C)[C@@]3(F)[C@@H](O)C[C@@]21C,4.73 µM (active) and 10.5 µM (active)
2,CC(C(O)c1ccccc1)N(C)CCOC(c1ccccc1)c1ccccc1 (stereo not given),9.2 µM (active)
3,CCOc1ccc(Cc2cc([C@@H]3O[C@H](CO)[C@@H](O)[C@H](O)[C@H]3O)ccc2Cl)cc1,inactive
4,C=C1c2cccc(O)c2C(O)=C2C(=O)[C@]3(O)C(O)=C(C(N)=O)C(=O)[C@@H](N(C)C)[C@@H]3[C@@H](O)[C@H]12,inactive
5,COc1ccccc1C(=O)Nc1cc2c(cc1N1CCCC1)n(C)c(=O)n2C,8.2 µM (active)
6,Nc1nc(F)nc2c1ncn2[C@@H]1O[C@H](COP(=O)(O)O)[C@@H](O)[C@@H]1O,8.33 µM (active)
7,CNS(=O)(=O)c1ccc2c(c1)/C(=C/c1[nH]c3c(c1CCCN1CCN(C)CC1)CCCC3)C(=O)N2,0.186 µM (active)
8,COc1ccc(Cl)c(Nc2ncnc3cc(OCC4CCN(C)CC4)c(OC)cc23)c1,5.25 µM (active)
9,Cc1cc(O)cc2c1O[C@](C)(CCC[C@H](C)CCC[C@H](C)CCCC(C)C)CC2,inactive
10,CC[C@@]1(O)C(=O)OCc2c1cc1n(c2=O)Cc2c-1nc1ccccc1c2CCNC(C)C,0.0059 µM (active)
11,Nc1nc(F)nc2c1ncn2C1OC(COP(=O)(O)O)C(O)C1O (stereo not given),10.5 µM (active)
12,CC[C@H](Nc1ncnc2nc[nH]c12)c1oc2ccccc2c(=O)c1-c1cccc(F)c1,5.9 µM (active)
13,Cc1ccc(-n2nc(C(C)(C)C)cc2NC(=O)NCc2cc(F)ccc2Oc2ccc3c(cnn3CCO)c2)cc1,9.34 µM (active)
14,CCCCCCCCCCCCCC[N+](C)(C)Cc1ccccc1,2.99 µM (active)
15,CCCCN1C[C@H](O)[C@@H](O)[C@H](O)[C@H]1CO,inactive
16,O=C(c1ccc(/C=C/c2n[nH]c3ccccc23)cc1)N1CCNCC1,0.058 µM (active)
17,C=C1C(=O)OC2/C=C(/C)CC/C=C(/C)CCC12 (stereo not given),8.33 µM (active)
18,Cc1c(O)cccc1C(=O)NC(CSc1ccccc1)C(O)CN1CC2CCCCC2CC1C(=O)NC(C)(C)C (stereo not given),16.6 µM (active)
19,CCOC(=O)c1ccnc(CNCC(=O)N(CC)CCN(C)C)c1,inactive
20,CCC[C@@H]1C[C@@H](C(=O)N[C@@H]([C@H]2O[C@H](SC)[C@H](O)[C@@H](O)[C@H]2O)[C@H](C)Cl)N(C)C1,inactive
